Screening data from PubChem.
Shown are actives, neighbours in structure and some others; about 2.8% of the full set was active somewhere.
Pol beta inh: blocks human DNA polymerase beta activity. AID 485314. Potency, µM (top dose mostly 114 µM), inactives show at the highest dose activity change, negative = inhibition, usual class: inhibitors. Pol beta primer extension/strand displacement, fluorescence kinetic. P06746. 1.3% of 340,000 active; also: potency is read from the fitted curve at half-maximal effect; % is scaled to controls: 0 for no effect and ±100 for the full control effect
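Pol beta (10 nM) and compounds were preincubated 15 min at room temperature, then 50 nM substrate (final) started primer extension/strand displacement. Reads were taken at 0 and 10 min; concentration-response data were fitted to a four-parameter Hill equation.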
WRN inhibitor: WRN helicase (human) inhibition; WRN helicase unwinding, fluorescent forked duplex, kinetic; Potency, µM (titrated, usually from 114 µM), for the others: at the top dose activity change, negative = inhibition, usual class: inhibitors; 0.46% of 360,000 active; AID 651768; also: potency is read from the fitted curve at half-maximal effect; % is scaled to controls: 0 for no effect and ±100 for the full control effect; nearly all actives have a fitted effect of over 55% in size
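Primary qHTS, 1536-well format. 20 nM WRN + compound, 15 min RT; start with 100 nM forked fluorophore/quencher duplex, 2 mM ATP (final); kinetic read ex 525/em 598 nm.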
Pol iota inh: DNA polymerase iota (human) inhibition; Pol iota fluorescent replication assay, 10 min; Potency, µM (doses to about 115 µM), without a hit: at the highest dose activity, negative = inhibition, actives largely listed as inhibitors; 1% of 390,000 active; AID 588590; also: potency is read from the fitted curve at half-maximal effect
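Pol iota at 10 nM preincubated 15 min with compounds at room temperature; reaction started with fluorescent substrate, 50 nM final. Fluorescence read kinetically at 0 and 10 min; buffer-only wells as negative control.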
PI5P4K alpha inh: blocks human PI5P4K alpha kinase activity. P48426. PI5P4Kalpha enzyme, ADP-Glo luminescence, 60 min; active compounds read low. max response, %. 1.2% of 330,000 active; active = max response of -50% or lower; inconclusive = between -30% and -50%; inactive = -30% or higher; also: value at the top dose of about 77 µM; % is scaled to controls: 0 for no effect and ±100 for the full control effect
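Luminescence from ADP-Glo served as readout of PI5P4Kalpha activity in a qHTS format. Reaction: enzyme, substrate, compound, ATP at 5 microM final, 60 min at RT.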
Pol kappa inh: blocks human DNA polymerase kappa activity. Q9UBT6. purified Pol kappa, fluorescent DNA synthesis assay, 10 min. Potency, µM (top dose mostly 107 µM), inactives show at the top dose activity, negative = inhibition, actives largely listed as inhibitors. 0.53% of 400,000 active. AID 588579; also: potency is read from the fitted curve at half-maximal effect; % is scaled to controls: 0 for no effect and ±100 for the full control effect
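Readout: fluorescence, taken kinetically at 0 and 10 min. Conditions: 10 nM Pol kappa, 15 min RT compound preincubation, 50 nM substrate final. Controls: enzyme-free buffer wells.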
Pol eta inh: inhibitors of human DNA polymerase eta. Potency, µM (titrated, usually from 114 µM), for the others: at the top dose activity change, negative = inhibition, actives largely listed as inhibitors. 1.2% of 390,000 active. recombinant Pol eta, fluorescent DNA replication assay. Q9Y253; also: potency is read from the fitted curve at half-maximal effect; % is scaled to controls: 0 for no effect and ±100 for the full control effect
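Pol eta at 10 nM preincubated with compounds 15 min at room temperature; reaction started with fluorescent substrate (50 nM final) and read kinetically at 0 and 10 min.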
The depositor's hits bear a star; ? = inconclusive; / = not tested or not shown; [ ] = remark or other dose. Unless noted, calls follow the shape of the dose curve; as a rule, active = well fitted curve in the direction sought with a large enough effect; inconclusive = small, poorly fitted or top-dose-only effect, or another doubt; inactive = no such curve, though single readings can be large; an effect the other way counts as inactive or inconclusive.

SMILES	Pol beta inh	WRN inhibitor	Pol iota inh	PI5P4K alpha inh	Pol kappa inh	Pol eta inh
Oc1ccc(/C=N/NC(=S)Nc2cccnc2)c(O)c1	11.1%	-6.5%	7.3%	-75.1*	-6.2%	-13.1%
Cc1ccccc1OCc1ccc(-c2nc(C#N)c(N3CCN(c4ccccc4)CC3)o2)o1	3.5%	/	-1.1%	/	-15.2%	-5.1%
CC(C)C[C@H]1CN(CCCC[C@@H]2CNC(=O)C(=O)N2Cc2ccccc2)C(=O)C(=O)N1CCC1CCCCC1	/	-3.8%	/	-0.3	/	/
CCCCCCCCN1C(=O)[C@H](CC(=O)NCc2cccs2)C[C@@]2(C(=O)OC)CC(C)(C)CC=C12	/	-15.0%	/	2.0	/	/
COC(=O)[C@@]12C[C@@H](CC(=O)N3CCN(C(=O)C4CC4)CC3)C(=O)N(Cc3ccc4c(c3)OCO4)C1=CCC(C)(C)C2	/	5.5%	/	3.1	/	/
COc1ccc(C(=O)c2ccccc2)c(O)c1O	/	/	/	/	10µM*	/
CCn1c(C)c(CS(=O)(=O)c2ccccc2)[nH]c1=O	60.4%	17.8µM*	?	2.7	-5.4%	3.9%
N#Cc1ccc2sn(-c3ccccc3)c(=O)c2c1	/	-6.1%	/	-108.2*	/	-13.1%
O=[N+]([O-])c1cnc(Sc2ccncn2)s1	-1.0%	-31.7%	?	-20.7	-3.7%	3.8%
O=C(Nc1ccccc1F)c1coc(=O)c(Br)c1	12.6µM*	?	28.2µM*	-22.5	31.6µM*	79.4µM*
Cc1ccccc1NC(=O)CSc1nnc(NC(=O)C2CC2)s1	23.4%	-7.1%	5.4%	6.4	-12.7%	4.6%
CCOC(=O)CCN(C(=O)Nc1ccccc1)C1CCCCC1	/	-24.2%	70.7%	0.1	1.9%	-2.8%
O=C(O)c1ccccc1C(=O)Nc1cccc([N+](=O)[O-])c1	2.3%	-1.4%	-15.4%	0.3	-7.9%	-6.5%
C=CCOc1ccc(/C=C\c2nc(O)c([N+](=O)[O-])c(=O)[nH]2)cc1OCC	5.8%	-18.2%[11.6 µM]	?	-55.1*	-7.3%	20µM*
COc1cc(NC(=S)NC2CC(C)(C)NC(C)(C)C2)c(OC)cc1Cl	12.7%	-4.6%	-21.1%	0.0	8.6%[60.1 µM]	7.5%
CCn1c(SCC(=O)N/N=C/C=C\c2ccco2)nc2ccccc21	17.8µM*	-22.3%	?	-21.7	-30.6%	?
O=C(CCCOc1ccc(Cl)cc1Cl)N1CCc2ccccc2C1	-1.4%	-19.9%	-16.7%	/	-6.3%	-15.9%
O=C1NC(=S)N/C1=C/c1cccc([N+](=O)[O-])c1O	-13.8%	-17.6%	6.1%	-89.1*	-13.2%	?
CC1=C(C(=O)OCc2ccccc2)C(c2ccccc2Cl)NC(=O)N1CCCC(=O)O (stereo unspecified)	14.8%	-3.3%	14.5%	-73.0*	8.6%	-13.8%
O=C(CSc1ccsc1[N+](=O)[O-])NC1CCCC1	?	-6.4%[11.6 µM]	44.7µM*	?	-50.7%	56.2µM*
CCOc1ccc(C2C(C#N)=C(N)SC(N)=C2C#N)c(OCC)c1	2.9%	-30.4%	-2.2%	-62.8*	-0.3%	-9.9%
COc1ccc(/C=N/c2nc3ccccc3n2C)cc1OC	79.4µM*	-0.9%	19.0%	/	1.4%	-13.1%
NC(=O)CSc1ccc(-c2ccc(F)cc2)nn1	9.9%	1.9%	11.5%	-1.5	-6.3%	-4.0%
O=c1c(O[C@@H]2O[C@H](CO)C(O)C2O)c(-c2ccc(O)c(O)c2)oc2cc(O)cc(O)c12 (stereo partly specified)	/	-22.3%	35.5µM*	-16.5	25.1µM*	?
